Compound activity as filed in PubChem.
CYP2C19 inhib – blocks human cytochrome P450 2C19; P33261; CYP2C19 Supersomes, luciferin-H EGE luminescence, 30 min; inhibition, % at 5 µM; 96,000 tested, 21% active; AID 778;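 active = CYP2C19 inhibition above a set limit at 5 µM in the primary screen, cut at about 50% in these data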;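 note: plate controls were negative control wells for no effect and 2.5 mM tranylcypromine positive control for full effect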
CYP2C9 inhib – inhibitors of human CYP2C9; CYP2C9 Supersomes, luciferin-H conversion, luminescence; 96,000 tested, 20% active; inhibition, % at 5 µM;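 active = blocking of liver enzyme CYP2C9 beyond about 50% at 5 µM, limit read from the data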
sEH inhibitor – inhibitors of human soluble epoxide hydrolase; P34913; inhibition, % at 2 µM; AID 707; recombinant human sEH enzymatic activity assay; 91,000 tested, 0.34% active; in the data active = inhibition above about 80%
sEH activator – activators of human soluble epoxide hydrolase | P34913 | purified human sEH enzymatic activity, activator screen | activation, % at 2 µM | 91,000 tested, 0.04% active | AID 717; in the data active = activation above about 37%
CYP2C19 activ – increases human CYP2C19 enzyme activity; P33261; recombinant CYP2C19, luciferin-H EGE luminescence; hits give high values; 0 = fully inhibited enzyme, 1 = untreated enzyme; activation factor at 5 µM; 96,000 tested, under 10 active;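 active = activation factor of at least 2 at 5 µM in the primary screen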;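 note: 0 = wells with 2.5 mM tranylcypromine and 1 = vehicle-only wells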
CYP2C9 activ – increases human cytochrome P450 2C9 activity. activation factor at 5 µM. recombinant CYP2C9, luciferin-H conversion, luminescence; hits give high values; factor 1 = untreated enzyme, 0 = blocked. AID 1024. 96,000 tested, 1.4% active;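 active = activation factor of 2 or more for CYP2C9 at a 5 µM dose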;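 note: 0 = sulfaphenazole-blocked wells and 1 = vehicle-only wells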
* hit, by the source's call; / = not tested or not shown. The list is not random: actives were taken first. Their share in the collection is about 27%.

SMILES	CYP2C19 inhib	CYP2C9 inhib	sEH inhibitor	sEH activator	CYP2C19 activ	CYP2C9 activ
Fc1ccc(Cl)cc1/C=N/n1cnnc1SCc1ccccc1	66*	9	19	-20	0.3	0.9
CN1CCN(c2ccccc2NC(=O)COc2ccccc2)CC1	-3	-3	-3	0	1	1
CC(=C/c1ccccc1)/C=N/n1c(-c2ccco2)n[nH]c1=S	17	26	10	-8	0.8	0.7
CC(C)c1nnc(NC(=O)CSc2nc3ccccc3s2)s1	-3	43	15	-15	1	0.6
Cc1ccc(O)c(NC(=O)C2CC(c3c(F)cccc3Cl)=NO2)c1 (centres undefined)	94*	-85	11	-9	0.1	1.9
CCOC(=O)c1ccccc1NC(=O)Cn1c(-c2nonc2N)nc2ccccc21	76*	92*	/	/	0.2	0.1
CCN(CC)S(=O)(=O)c1ccc(NS(=O)(=O)c2cccc(C)c2)cc1	40	91*	3	-4	0.6	0.1
CCC(C)(C)n1nnnc1C(c1ccc2ncccc2c1)N1CCCCCC1 (centres undefined)	/	/	41	-41	/	/
O=C1C2CC=CCC2C(=O)N1c1ccc(OCC(O)Cn2nnc3ccccc32)cc1 (centres undefined)	16	40	16	-14	0.8	0.6
O=C(CC(c1ccccc1)c1ccccc1)Nc1ncn[nH]1	50*	83*	1	-1	0.5	0.2
Cc1nn(CCCC(=O)N2CCc3ccccc3C2)c(=O)c2cc3sccc3n12	54*	51*	6	-7	0.5	0.5
Cc1ccc(S(=O)(=O)NCCCCCC(=O)Nc2nccs2)cc1	74*	80*	2	-1	0.3	0.2
Cc1cc(NC(=O)CSc2nnc(COc3ccccc3)n2Cc2ccco2)no1	-2	38	-9	9	1	0.6
N#Cc1cc2c(=O)n3ccccc3nc2n(CCCn2ccnc2)c1=N	71*	78*	3	-3	0.3	0.2
COc1ccc(OC)c(-c2nnc(-c3ccc(C)o3)o2)c1	44	1	4	-4	0.6	1
CCOC(=O)C(C(C)=O)c1nc(C)nc2c1nnn2Cc1ccccc1Cl (centres undefined)	/	/	-6	9	/	/
O=C(NCc1ccco1)c1nc2ccccc2s1	29	11	-4	6	0.7	0.9
CCCCNC(=O)C(Cc1ccccc1)NS(=O)(=O)c1ccc2c(c1)c(=O)n(C)c(=O)n2C (centres undefined)	27	49	-21	20	0.7	0.5
COc1ccc(N2CCN(S(=O)(=O)c3cccc4cccnc34)CC2)cc1	82*	-155	-4	6	0.2	2.6*
COc1ccc(/C=C2\CCc3ccccc3C2=O)cc1Cn1nc(C)cc1C	90*	53*	-12	9	0.1	0.5
CC1(C)Cc2c(C#N)c(N3CCN(C(=O)c4ccco4)CC3)nc(-c3ccco3)c2CS1	/	/	-18	18	/	/
CC1=C(C(=O)OCC(C)C)C(c2ccc(F)cc2)NC(=O)N1 (centres undefined)	90*	29	/	/	0.1	0.7
CN(Cc1nc(-c2ccncc2)no1)S(=O)(=O)c1ccc(Br)cc1	89*	93*	-3	1	0.1	0.1
Cc1ccccc1NC(=S)NCCC(c1ccccc1)c1ccccc1	63*	64*	76	-75	0.4	0.4
CCc1nnc(NC(=O)CSc2nc3c(c(=O)n2CC)SC(C)C3)s1 (centres undefined)	36	-28	/	/	0.6	1.3
SMILES	CYP2C19 inhib	CYP2C9 inhib	sEH inhibitor	sEH activator	CYP2C19 activ	CYP2C9 activ
CCNC(=S)N1CCN(C(c2ccccc2)c2ccccc2)CC1	40	91*	/	/	0.6	0.1
CCOC(=O)c1cnc2ccc(C(=O)OC)cc2c1Nc1ccc2c(c1)OCCO2	27	54*	12	-10	0.7	0.5
CCc1ccc(C(=O)CC2(O)C(=O)N(CN3CCOCC3)c3ccccc32)cc1 (centres undefined)	25	-7	1	-2	0.7	1.1
COc1cc2nc(-c3cccs3)oc(=O)c2cc1OC	/	/	-2	6	/	/
COc1cccc(-c2cc(C(=O)Nc3nc4ccccc4s3)c3ccccc3n2)c1	22	51*	-3	4	0.8	0.5
COc1ccc(-c2csc(N(CC3CCCO3)C(=O)c3ccco3)n2)cc1 (centres undefined)	-6	-1	-8	8	1.1	1
